The record followed here is PubChem BioAssay (NCI).

SMILES strings stand for the structures. This is part of a sample that, as a whole, favours compounds with a hit. Of some 83,000 tested, about 20% had one in any assay.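 Results are percent growth after 48 hours of single-concentration exposure. 100 means growth as in untreated cells, lower positive values show inhibition; negative values down to -100 show cell death.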 Unmarked numbers belong to inactive results. Active and inactive are the calls of the source. How the source made its calls: active means growth percent below 10; inactive means the rest.

The assay deals with HL-60(TB) leukemia. The experiment in a line: NCI-60 one-dose screen, 48 h (100 = growth as untreated, 0 = no growth, -100 = all killed). To be noted: 10 µM unless noted.
Consider `C/C=C/c1cc2c(c(=O)o1)C(=O)[C@@H](O)[C@H](C)O2`, for which the growth was -22% (active).

Regarding `COC(=O)[C@]12CC[C@@H](C)[C@H](C)[C@@H]1C1=CC[C@@H]3[C@@]4(C)C(C=O)=C[C@@](C)(COS(C)(=O)=O)[C@@H]4C(=O)C[C@@]3(C)[C@]1(C)CC2`, the growth was 31.5%.

As for `CCOc1c(Br)cc(C2C(C(=O)OC)=CN(C)C=C2C(=O)OC)cc1OC`, the growth is 35.5%.
